From PubChem BioAssay (NCI)
Several values for one entry are separate records, joined by “and”; a condition that tells them apart may be missing. Equal entries are not always repeated. The panel holds about 83,000 compounds, 20% with a hit somewhere; the sample as a whole holds those more often.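 Single-dose data. Exposure time 48 hours. Values below 10 considered active.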 Activity calls are given as the source filed them.

Legend:
Assay in all cases: NCI-60 one-dose screen, 48 h (100 = growth as untreated, 0 = no growth, -100 = all killed)
NCI-H23 lung = test system: NCI-H23 lung
NCI-H226 lung = test system: NCI-H226 lung
NCI-H322M lung = test system: NCI-H322M lung
NCI-H460 lung = test system: NCI-H460 lung
HOP-92 NSCLC = test system: HOP-92 NSCLC
A549/ATCC NSCLC = test system: A549/ATCC NSCLC
786-0 renal = test system: 786-0 renal
COLO 205 colon = test system: COLO 205 colon
DU-145 prostate = test system: DU-145 prostate
K-562 leukemia = test system: K-562 leukemia
MALME-3M melanoma = test system: MALME-3M melanoma
MDA-MB-231 breast = test system: MDA-MB-231 breast
RXF 393 renal = test system: RXF 393 renal
SF-268 CNS = test system: SF-268 CNS
SF-295 CNS = test system: SF-295 CNS
SF-539 CNS = test system: SF-539 CNS
UACC-257 melanoma = conditions: 10 µM unless noted
M14 melanoma = test system: M14 melanoma
HOP-62 NSCLC = test system: HOP-62 NSCLC
NCI-H522 lung = conditions: 10 µM unless noted

Measured: growth

O=c1ccn2c(n1)OC1CC2OC1COC(c1ccccc1)(c1ccccc1)c1ccccc1 (stereo not given)
inactive: NCI-H23 lung; 10 µM 116% | NCI-H23 lung; 100 µM 99.6% | NCI-H226 lung; 10 µM 102% | NCI-H226 lung; 100 µM 90.5% | NCI-H322M lung; 10 µM 106% | NCI-H322M lung; 100 µM 49.9% | NCI-H460 lung; 10 µM 106% | NCI-H460 lung; 100 µM 94.5% | HOP-92 NSCLC; 10 µM unless noted 72.4% [100 µM] | A549/ATCC NSCLC; 10 µM 93.5% | A549/ATCC NSCLC; 100 µM 83% | 786-0 renal; 10 µM 113% | 786-0 renal; 100 µM 86.1% | COLO 205 colon; 10 µM 112% | COLO 205 colon; 100 µM 115% | DU-145 prostate; 10 µM 115% | DU-145 prostate; 100 µM 99.1% | K-562 leukemia; 10 µM 102% | K-562 leukemia; 100 µM 50.4% | MALME-3M melanoma; 10 µM 119% | MALME-3M melanoma; 100 µM 95% | MDA-MB-231 breast; 10 µM 111% | MDA-MB-231 breast; 100 µM 82.1% | RXF 393 renal; 10 µM 107% | RXF 393 renal; 100 µM 75.8% | SF-268 CNS; 10 µM 119% | SF-268 CNS; 100 µM 76.3% | SF-295 CNS; 10 µM 118% | SF-295 CNS; 100 µM 67.1% | SF-539 CNS; 10 µM 110% | SF-539 CNS; 100 µM 48.8% | UACC-257 melanoma 93.8% [100 µM] | M14 melanoma; 10 µM 112% | M14 melanoma; 100 µM 46.1%

CS/C(=C\c1ccc(C(=O)c2ccc(C)cc2)n1C)S(C)=O (stereo not given)
inactive: NCI-H23 lung; 10 µM 109% | NCI-H23 lung; 100 µM 66.2% | NCI-H226 lung; 10 µM 81.3% | NCI-H226 lung; 100 µM 72.3% | NCI-H322M lung; 10 µM 98% | NCI-H322M lung; 100 µM 103% | HOP-62 NSCLC; 10 µM 96.8% | HOP-62 NSCLC; 100 µM 76.9% | NCI-H460 lung; 10 µM 96.8% | NCI-H460 lung; 100 µM 91.4% | HOP-92 NSCLC; 10 µM 71.7% | HOP-92 NSCLC; 100 µM 64.6% | 786-0 renal; 10 µM 99.4% | 786-0 renal; 100 µM 74.1% | COLO 205 colon; 10 µM 126% | COLO 205 colon; 100 µM 93.5% | DU-145 prostate; 10 µM 110% | DU-145 prostate; 100 µM 88.1% | K-562 leukemia; 10 µM 44.4% | K-562 leukemia; 100 µM 26.3% | MALME-3M melanoma; 10 µM 95% | MALME-3M melanoma; 100 µM 69.3% | MDA-MB-231 breast; 10 µM 89.6% | MDA-MB-231 breast; 100 µM 85.6% | RXF 393 renal; 10 µM 101% | RXF 393 renal; 100 µM 73.2% | SF-268 CNS; 10 µM 112% | SF-268 CNS; 100 µM 93.2% | SF-295 CNS; 10 µM 60.7% | SF-295 CNS; 100 µM 62.2% | SF-539 CNS; 10 µM 91.3% | SF-539 CNS; 100 µM 80.4% | UACC-257 melanoma 64.6% [100 µM] | M14 melanoma; 10 µM 103% | M14 melanoma; 100 µM 69%
active: NCI-H522 lung 6.15% [100 µM]

CC(=O)Oc1ccc(C(c2ccc(OC(C)=O)cc2)c2ccccn2)cc1
inactive: NCI-H23 lung; 10 µM unless noted 59.7% and 57% | NCI-H226 lung; 10 µM unless noted 89.2% and 106% | NCI-H322M lung; 10 µM unless noted 30.6% and 64.6% | HOP-62 NSCLC; 10 µM unless noted 87.9% and 109% | NCI-H460 lung; 10 µM unless noted 105% and 101% | HOP-92 NSCLC; 10 µM unless noted 66.1% and 34.1% | NCI-H522 lung 91.4% and 72.6% | A549/ATCC NSCLC; 10 µM unless noted 87% and 13.8% | 786-0 renal; 10 µM unless noted 101% | COLO 205 colon; 10 µM unless noted 24% and 17.9% | DU-145 prostate; 10 µM unless noted 96.8% and 106% | K-562 leukemia; 10 µM unless noted 89.6% and 99.2% | MALME-3M melanoma; 10 µM unless noted 100% and 107% | MDA-MB-231 breast; 10 µM unless noted 100% and 102% | RXF 393 renal; 10 µM unless noted 71.9% and 16.1% | SF-268 CNS; 10 µM unless noted 104% and 99.3% | SF-295 CNS; 10 µM unless noted 92.1% | SF-539 CNS; 10 µM unless noted 100% and 75.6% | UACC-257 melanoma 96.1% and 88.3% | M14 melanoma; 10 µM unless noted 95.1% and 69.3%

COc1ccc(/C=C/C(=O)O)cc1OC
inactive: NCI-H23 lung; 10 µM unless noted 108% and 98.7% | NCI-H226 lung; 10 µM unless noted 102% and 107% | NCI-H322M lung; 10 µM unless noted 101% and 115% | HOP-62 NSCLC; 10 µM unless noted 104% and 105% | NCI-H460 lung; 10 µM unless noted 103% | HOP-92 NSCLC; 10 µM unless noted 89% and 97.1% | NCI-H522 lung 102% and 84% | A549/ATCC NSCLC; 10 µM unless noted 99.7% and 104% | 786-0 renal; 10 µM unless noted 102% and 105% | COLO 205 colon; 10 µM unless noted 104% and 115% | DU-145 prostate; 10 µM unless noted 108% and 111% | K-562 leukemia; 10 µM unless noted 96.7% and 105% | MALME-3M melanoma; 10 µM unless noted 103% and 122% | MDA-MB-231 breast; 10 µM unless noted 100% and 108% | RXF 393 renal; 10 µM unless noted 107% and 111% | SF-268 CNS; 10 µM unless noted 108% and 99.3% | SF-295 CNS; 10 µM unless noted 107% and 105% | SF-539 CNS; 10 µM unless noted 102% and 105% | UACC-257 melanoma 104% and 102% | M14 melanoma; 10 µM unless noted 101% and 106%
